In the library only some 1.5% were active in any assay of this set; here they are far more common.
eIF4H inh = inhibitors of RNA binding by human eIF4H | Q15056 | eIF4H fluorescence polarization binding assay | inhibition, % at 35 µM | 0.94% of 290,000 active | AID 2012;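 further: calls also rest on retests at 20 µM and on dose response follow-up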
eIF4E 4G PPI = inhibitors of eIF4E and eIF4G interaction in translation initiation; AID 782; P63073+Q04637; 0.37% of 220,000 active; TR-FRET eIF4E-eIF4GI(517-606) binding, 2 h; inhibition, % at 21.7 µM;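 active means inhibition above about 30%, limit read from the data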
MLLE-PAM2 inh = inhibitors of microRNA-mediated deadenylation, human PABP1 MLLE binding. P11940. AID 588489. GST-MLLE / FITC-PAM2 fluorescence polarization. inhibition, % at 20 µM. 0.36% of 360,000 active; in the data active means inhibition above about 35%, passing the limit was not always enough
Target sequence (P11940 whole entry, looked up): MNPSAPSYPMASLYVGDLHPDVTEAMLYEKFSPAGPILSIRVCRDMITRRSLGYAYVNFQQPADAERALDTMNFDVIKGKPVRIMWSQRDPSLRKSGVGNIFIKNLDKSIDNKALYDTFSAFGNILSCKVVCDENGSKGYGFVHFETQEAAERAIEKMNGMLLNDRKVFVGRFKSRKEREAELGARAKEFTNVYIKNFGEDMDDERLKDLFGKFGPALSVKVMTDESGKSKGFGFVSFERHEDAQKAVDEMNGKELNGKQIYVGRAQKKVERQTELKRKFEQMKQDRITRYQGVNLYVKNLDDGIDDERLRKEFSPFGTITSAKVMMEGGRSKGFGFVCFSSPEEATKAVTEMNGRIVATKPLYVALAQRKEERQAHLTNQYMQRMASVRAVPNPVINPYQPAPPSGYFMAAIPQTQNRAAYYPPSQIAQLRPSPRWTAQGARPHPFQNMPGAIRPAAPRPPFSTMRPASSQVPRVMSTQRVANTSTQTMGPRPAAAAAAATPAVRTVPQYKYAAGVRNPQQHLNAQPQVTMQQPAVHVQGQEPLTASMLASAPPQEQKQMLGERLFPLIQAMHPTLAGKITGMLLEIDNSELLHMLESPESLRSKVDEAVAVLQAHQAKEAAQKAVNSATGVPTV
PABP FP inh = blocks human PABP binding to poly(A) RNA. 1% of 290,000 active. P11940. fluorescence polarization. calls only at 35 µM;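 further: calls also rest on retests at 20 µM and on dose response follow-up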
Numbers stand for hits; . = inactive; ? = inconclusive; / = no result given; + = active, no number; [ ] = dose if it differs, or a comment. Unless noted, how the calls were made is not given here.

SMILES	eIF4H inh	eIF4E 4G PPI	MLLE-PAM2 inh	PABP FP inh
CCC(c1nnnn1Cc1ccccc1)N1CCC2(CC1)C(=O)NCN2c1ccccc1 (stereo unspecified)	/	/	.	/
C=CCn1c(O)c(/C=C2/C=CC=N2)c(=O)[nH]c1=O	88	.	.	+
COC(=O)C1=C(c2ccc(OCc3ccccc3)c(F)c2)C[C@@H]2CC[C@H]1N2C	/	/	.	/
C/C(=N\N1CCCCCC1)c1c(O)n(C2CCCCC2)c(=O)[nH]c1=O	.	45	.	.
C=CCN1C(=O)NC(=O)/C(=C\c2ccc(-c3ccccc3[N+](=O)[O-])o2)C1=O	.	.	.	.
O=c1[nH]c(=O)n(-c2ccccc2)c(O)c1N=Nc1ccc(Br)cc1	2.1	.	.	.
O=C1NC(=O)C(CCc2ccncc2)(CCc2ccncc2)C(=O)N1Cc1ccccc1	.	87	.	.
CCCCn1c(O)c(/C=C2/C=CC=N2)c(=O)[nH]c1=O	.	.	.	.
COc1ccccc1N1C(=O)NC(=O)/C(=C/c2ccc([N+](=O)[O-])s2)C1=O	51	.	/	+
COc1ccc(CC2C(=O)N(C)C(=O)N(C)C2=O)c(OC)c1	.	.	42	.
O=C1NCN(c2ccccc2)C12CCN(C(c1ccccc1OC(F)(F)F)c1nnnn1C1CCCC1)CC2 (stereo unspecified)	/	/	.	/
O=C(Nc1ccc(C(=O)O)cc1)Oc1ccc(N(CCCl)CCCl)cc1	/	/	.	/
O=C(O)CCn1cc(C=C2C(=O)NC(=S)NC2=O)c(-c2cc3ccccc3oc2=O)n1	.	.	.	.
COc1cccc(N2C(=O)NC(=O)/C(=C/c3ccc([N+](=O)[O-])s3)C2=O)c1	.	.	.	+
O=C1NC(=S)NC(=O)C1=Cc1ccc2c(c1)CCN2CCCCl	68	.	.	+
C[C@@H]1CN([C@H](C)CO)C(=O)CCCn2nncc2CO[C@@H]1CN(C)C(=O)Oc1ccccc1	/	/	.	/
COc1cccc(C(c2nnnn2-c2c(C)cccc2C)N2CCC(n3c(=O)[nH]c4ccccc43)CC2)c1OC (stereo unspecified)	/	/	.	/
Cc1cccc(OCCn2cccc2/C=C2/C(=O)NC(=O)N(Cc3ccco3)C2=O)c1	53	.	.	+
FC(F)(F)c1ccc(-c2ccc3c(c2)CNCc2cnnn2-3)cc1	/	/	.	/
c1ccc2c(c1)[IH]c1ccccc1-2	/	/	.	/
CC(=O)Nc1ccc([As](=O)(O)c2ccc([N+](=O)[O-])cc2)cc1	.	.	.	.
C=C1C(O)(c2ccccc2)C2CC[N+]1(C)CC2 (stereo unspecified)	.	.	.	+
COCC(=O)N1Cc2ccccc2-n2nncc2C1	/	/	.	/
NC(=O)c1ccc(C(=O)Nc2ccc([As](=O)(O)O)cc2)cc1	.	90	/	.
O=C1CC(=O)N(c2cccc(C(F)(F)F)c2)C(=O)N1	.	/	.	.
SMILES	eIF4H inh	eIF4E 4G PPI	MLLE-PAM2 inh	PABP FP inh
O=C(Cc1ccccc1)OCC(=O)c1ccccc1	.	/	.	.
C[C@@H]1CN([C@@H](C)CO)C(=O)CCCn2nncc2CO[C@H]1CN(C)C(=O)Oc1ccc2ccccc2c1	/	/	.	/
COC(=O)C1=COC(C)C2CN3CCc4c([nH]c5cc(OC)ccc45)C3CC12 (stereo unspecified)	/	/	.	/
O=C1NC(=O)N(Cc2ccco2)C(=O)/C1=C/c1ccc(-c2cccc([N+](=O)[O-])c2)o1	78	.	.	+
O=C(CCc1ccccc1)N1Cc2cc(-c3cccc(F)c3)ccc2-n2nncc2C1	/	/	.	/
COc1cc2c(cc1OC)-c1c3c(cc4c1[C@@H](C2)N(C)CC4)OCO3	.	.	.	.
Cc1[nH]nc2ccc(-c3cncc(OC[C@@H](N)Cc4c[nH]c5ccccc45)c3)cc12	/	/	.	/
COc1ccc(C=C2C(=O)N(C)C(=O)N(C)C2=O)cc1CSc1ccccn1	?	.	.	+
Cc1ccc2[nH]c3c(c2c1)CN(C(=O)CN1C[C@H]2C[C@@H](C1)c1cccc(=O)n1C2)CC3	.	/	.	+
O=[N+]([O-])/C=C/c1c(Cl)cccc1Cl	/	/	.	/
COc1cc2c(cc1O)C[C@H]1NCCc3cc4c(c-2c31)OCO4	64	.	.	+
Cc1ccc(S(=O)(=O)N2Cc3cc(-c4ccccc4)ccc3-n3nncc3C2)cc1	/	/	.	/
Cc1nn(CC(C)C)c(Cl)c1C(=O)NC1CCCC1	/	/	.	/
C=CCn1c(O)c(/C(C)=N/N2CCCCCC2)c(=O)[nH]c1=O	.	.	.	.
O=[As](O)(O)c1ccc(N=Nc2ccc(O)cc2)cc1	.	.	.	.
COC(=O)C1=Nc2ccccc2/C1=C\c1c(O)n(C)c(=O)n(C)c1=O	.	.	.	+
O=C1CC(=O)N(c2cccc(Br)c2)C(=O)N1	.	/	.	+
Nc1cc2nc3ccccc3nc2cc1N	91	36	.	+
COc1ccc2c3c1OC1C(O)C=CC4C(C2)[N+](C)(C)CCC341 (stereo unspecified)	.	/	.	+
CC(C)[N+](C)(CCC(C(N)=O)(c1ccccc1)c1ccccc1)C(C)C	12	.	.	.
O=C1NCN(c2ccccc2)C12CCN(C(c1cc3ccccc3o1)c1nnnn1C1CCCCC1)CC2 (stereo unspecified)	/	/	.	/
S=C(c1ccc(Cl)cc1)N1CCOCC1	.	.	44	.
O=C1C(Cl)=CC(=Nc2ccc(O)cc2)C=C1Cl	/	/	46	/
O=C(O)CCn1cc(C=C2C(=O)NC(=S)NC2=O)c(-c2ccccc2)n1	.	.	42	.
C[C@@H]1CN([C@H](C)CO)C(=O)CCCn2nncc2CO[C@H]1CN(C)C(=O)Oc1ccc2ccccc2c1	/	/	.	/
SMILES	eIF4H inh	eIF4E 4G PPI	MLLE-PAM2 inh	PABP FP inh
Cc1cccc(C)c1-n1nnnc1C(c1cccs1)N1CCC2(CC1)C(=O)NCN2c1ccccc1 (stereo unspecified)	/	/	.	/
O=C(Cn1ncc2c3ccccc3n(Cc3cccc(Cl)c3)c2c1=O)N1CCC2(CC1)OCCO2	73	.	.	+
CCOC(=O)c1cccc(C2=C(CNC(=O)c3ccc([N+](=O)[O-])cc3)[C@H]3CC[C@@H](C2)N3Cc2ccccc2)c1	/	/	.	/
NC(=S)c1cn(C2OC(CO)C(O)C2O)c2ncnc(N)c12 (stereo unspecified)	.	.	43	.
CCC1(c2ccc(C)cc2)C(=O)NC(=S)NC1=O	/	/	.	/
O=C(c1ccc(Cl)cc1)N1CCC2(CC1)OCCO2	.	/	.	.
C=CCN1C(=O)NC(=O)/C(=C/c2cc3c4c(c2)CCCN4CCC3)C1=O	77	.	.	.
Cc1ccc2nc(N3CCC(C(=O)N4CCC5(CC4)OCCO5)CC3)sc2c1	.	.	.	.
NC(=O)OCCSc1nnc(-c2cccc(C(N)=S)c2)o1	.	.	41	.
O=C(Cc1ccccc1)OCn1nnc2ccccc2c1=O	.	59[fluorescence artefact?]	.	.
C[CH2][Hg][S]c1ccccc1C(=O)O	/	/	.	/
COc1ccc(N2C(=O)NC(=O)/C(=C\c3ccc([N+](=O)[O-])s3)C2=O)cc1	.	.	.	.
CC(=O)Nc1ccc(OC(=O)N(C)c2ccccc2)cc1	+	.	.	.
c1ccc(P(c2ccccn2)c2ccccn2)cc1	.	.	44	.
CCc1ccc2nc(N3CCC(C(=O)N4CCC5(CC4)OCCO5)CC3)sc2c1	2.3	.	.	+
